Inconclusive results are not listed. Values without a mark were called inactive. Calls of active or inactive are those of the source. Calls follow the shape of the dose curve; as a rule, active = well fitted curve in the direction sought with a large enough effect; inconclusive = small, poorly fitted or top-dose-only effect, or another doubt; inactive = no such curve, though single readings can be large; an effect the other way counts as inactive or inconclusive.

One assay relates to MCC-13. Nature of the assay: qHTS assay to identify novel small-molecules to repurpose for Merkel cell carcinoma treatment (AID 1296009). Also: nearly all actives have a fitted effect of over 60% in size. The settings on record: MCC and control cell lines, CellTiter-Glo viability, 72 h; series mostly up to 46 µM. The method in brief:
(§1)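 Cell viability, measured as CellTiter-Glo luminescence, was normalized between DMSO and no-cell wells. The cells had been exposed to 8- or 11-point compound dilutions for 72 hr at 37 degree celsius.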

The next assay concerns MCC-26. The description is as above. The following applies: MCC and control cell lines, CellTiter-Glo viability, 72 h; series mostly up to 46 µM. The essentials: as §1
A general note: Cellular ATP, detected with luciferase, serves as a proxy for viable cell number.

The test system of the next assay is C33A. Briefly: Primary qHTS to identify gynecologic anti-cancer compounds using libraries of approved drugs and bioactive compounds (AID 1345084). Also: nearly all actives have a fitted effect of over 55% in size. The settings on record: Gynecologic cancer cell panel viability, ATPlite luminescence, 48 h; series mostly up to 57.5 µM. The method in brief: (§2)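 Cytotoxicity screen measuring ATP content by luciferase luminescence. Each compound is applied at five concentrations for 48 h at 37 C with 5% CO2.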
In general terms: Quantitative high-throughput screening tests each substance at several concentrations.

The subject of a further assay is CASKI. Described as above. The following applies: Gynecologic cancer cell panel viability, ATPlite luminescence, 48 h; series mostly up to 57.5 µM. The essentials:
as §2

The next assay relates to Es-2. The description is as above. The settings on record: Gynecologic cancer cell panel viability, ATPlite luminescence, 48 h; series mostly up to 57.5 µM. The essentials:
as §2

In another assay the test system is HeLa. The assay is described as above. The settings on record: Gynecologic cancer cell panel viability, ATPlite luminescence, 48 h; series mostly up to 57.5 µM. The method in brief:
as §2

The test system of the next assay is Hek293T. Described as above. The settings on record: Gynecologic cancer cell panel viability, ATPlite luminescence, 48 h, control line for the selectivity index; series mostly up to 57.5 µM. The method in brief:
as §2

For a further assay, the system named is JEG-3. The description is as above. The settings on record: Gynecologic cancer cell panel viability, ATPlite luminescence, 48 h; series mostly up to 57.5 µM. The essentials: as §2
For the next assay, the system named is PA-1. The description is as above. The settings on record: Gynecologic cancer cell panel viability, ATPlite luminescence, 48 h; series mostly up to 57.5 µM. The essentials:
as §2

The next assay relates to Tov-21-G. The assay is described as above. The following applies: Gynecologic cancer cell panel viability, ATPlite luminescence, 48 h; series mostly up to 57.5 µM. The essentials:
as §2

The next assay deals with Tov112D. Described as above. The settings on record: Gynecologic cancer cell panel viability, ATPlite luminescence, 48 h; series mostly up to 57.5 µM. The essentials: as §2
For another assay, the system named is UISO. Briefly: qHTS assay to identify novel small-molecules to repurpose for Merkel cell carcinoma treatment (AID 1296009). Also: nearly all actives have a fitted effect of over 60% in size. The settings on record: MCC and control cell lines, CellTiter-Glo viability, 72 h; series mostly up to 46 µM. The essentials: as §1
Another assay has as its system WaGa. Described as above. The settings on record: MCC and control cell lines, CellTiter-Glo viability, 72 h; series mostly up to 46 µM. The method in brief:
as §1

A further assay has as its system OV90. Nature of the assay: Primary qHTS to identify gynecologic anti-cancer compounds using libraries of approved drugs and bioactive compounds (AID 1345084). Also: nearly all actives have a fitted effect of over 55% in size. The following applies: Gynecologic cancer cell panel viability, ATPlite luminescence, 48 h; series mostly up to 57.5 µM. The essentials: as §2
Assay [1] can be described thus: Drug repurposing screens with cells derived from glioblastoma tumor samples (AID 1345199). Also: nearly all actives have a fitted effect of over 40% in size. The following applies: GBM patient neurospheres viability, ATP luminescence, 48 h. The essentials:
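Primary testing used CD133+ neurospheres from four GBM patients, seven concentrations, 48 h exposure and ATP-based viability; confirmation added three slower-growing patient lines.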

The subject of the next assay is MKL-2. Nature of the assay: qHTS assay to identify novel small-molecules to repurpose for Merkel cell carcinoma treatment (AID 1296009). Also: nearly all actives have a fitted effect of over 60% in size. The following applies: MCC and control cell lines, CellTiter-Glo viability, 72 h; series mostly up to 46 µM. The method in brief:
as §1

A further assay has as its system CAOV3. Nature of the assay: Primary qHTS to identify gynecologic anti-cancer compounds using libraries of approved drugs and bioactive compounds (AID 1345084). Also: nearly all actives have a fitted effect of over 55% in size. The settings on record: Gynecologic cancer cell panel viability, ATPlite luminescence, 48 h; series mostly up to 57.5 µM. The essentials: as §2
A further assay has as its system SKOV3. The assay is described as above. The settings on record: Gynecologic cancer cell panel viability, ATPlite luminescence, 48 h; series mostly up to 57.5 µM. The essentials:
as §2

The mark [2] stands for this setting: at 46.1 µM (top of the series), tumour line C.
Setting [3] is: at 45.9 µM (top of the series), tumour line B.
% is scaled to controls: 0 for no effect and ±100 for the full control effect; potency is read from the fitted curve at half-maximal effect.

As for `CCC(=O)c1ccc2c(c1)N(CCCN(C)C)c1ccccc1S2`, the Potency result in the assay on MCC-13, with MCC-26, in the assay on C33A, in the assay on CASKI, with Es-2 and with HeLa was “inactive” each time. In addition, the Potency entry with Hek293T, in the assay on JEG-3, in the assay with PA-1, in the assay on Tov-21-G and with Tov112D was “inactive” each time.

Take `Nc1ncn([C@@H]2O[C@H](CO)[C@@H](O)[C@H]2O)c(=O)n1`: the Potency was 9.44 µM (active) with UISO; 16.8 µM (active) in the assay on WaGa; 3.98 µM (active) with Es-2; 10 µM (active) in the assay on JEG-3; 10 µM (active) in the assay on PA-1; 12.6 µM (active) in the assay with Tov-21-G. The Potency result in the assay with OV90 was “inactive”.

Take `CCCC(C(=O)OCCN(CC)CC)(c1ccccc1)c1ccccc1`: the Potency entry in the assay on MCC-26, in the assay with CASKI and with JEG-3 was “inactive” throughout. Besides, the figures for the Potency in the assay with UISO and in the assay with OV90 were 26.6 µM (active) and 12.6 µM (active), respectively.

`OCCN1CCN(CC/C=C2/c3ccccc3Sc3ccc(C(F)(F)F)cc32)CC1`: the Potency entry in the assay on MCC-26, with C33A, in the assay with CASKI, in the assay on JEG-3, in the assay on Tov-21-G and with Tov112D was “inactive” throughout. In addition, the Potency in the assay with OV90 was 10 µM (active); in assay [1] (tumour line A), 2 µM (active). Moreover, in [1] (setting [2]), the activity, negative = cell killing is -15%.

Take `O=C1NCN(c2ccccc2)C12CCN(CCCC(c1ccc(F)cc1)c1ccc(F)cc1)CC2`: the Potency is 23.7 µM (active) in the assay on MKL-2; 31.6 µM (active) in the assay with CAOV3; 31.6 µM (active) in the assay with Es-2; 31.6 µM (active) with JEG-3; 20 µM (active) with OV90. In addition, the Potency entry in the assay with Tov-21-G was “inactive”.

In the case of `COCCOC(=O)C1=C(C)NC(C)=C(C(=O)OC(C)C)C1c1cccc([N+](=O)[O-])c1` (stereo not drawn), the Potency result in the assay on MCC-13, with MCC-26, in the assay with C33A, in the assay on CAOV3, in the assay on CASKI and with Es-2 was “inactive” each time. Moreover, the Potency entry in the assay on HeLa, with Hek293T, in the assay with JEG-3, in the assay with OV90, with PA-1 and in the assay with SKOV3 was “inactive” in each case. In addition, the Potency entry in the assay with Tov-21-G and in the assay with Tov112D was “inactive” throughout. Further, the Potency in the assay with WaGa is 26.6 µM (active); in [1] (tumour line A), 14.1 µM (active). Further, the activity, negative = cell killing was -4.05% in [1] (setting [3]) and -1.16% in assay [1] (setting [2]).

On to `CN(C)CCCN1c2ccccc2Sc2ccccc21`, for which the Potency entry in the assay on MCC-13, with MCC-26, in the assay on C33A, with CAOV3, in the assay with CASKI and in the assay on Es-2 was “inactive” throughout. The Potency entry with HeLa, in the assay on Hek293T, in the assay with JEG-3, in the assay with PA-1, with SKOV3 and with Tov-21-G was “inactive” in each case. The Potency entry in the assay on Tov112D was “inactive”. For the same compound, the activity, negative = cell killing in assay [1] (at 20 µM (top of the series), tumour line C) was -19.7%. Also, the values for the Potency in assay [1] (tumour line A) and in assay [1] (tumour line D) were 12.6 µM (active) and 10 µM (active), respectively.

On to `Nc1nc(N)c2nc(-c3ccccc3)c(N)nc2n1`, for which the Potency result in the assay on MCC-26, with JEG-3 and with SKOV3 was “inactive” in each case. For the same compound, the Potency in the assay on WaGa is 26.6 µM (active); with C33A, 10 µM (active); in the assay on Es-2 it was 15.8 µM (active); in the assay on Tov-21-G, 20 µM (active); in assay [1] (tumour line A), 12.6 µM (active); in assay [1] (tumour line B), 28.2 µM (active). The activity, negative = cell killing in assay [1] (setting [2]) was 0.453%.

Take `CCCCNc1c(C(=O)OCC)c(C)nc2c1cnn2CC`: the Potency entry in the assay on MCC-13, with MCC-26, in the assay on MKL-2, in the assay on WaGa, with C33A and with CAOV3 was “inactive” each time. Also, the Potency result in the assay on CASKI, with Es-2, in the assay with HeLa, in the assay with Hek293T, with JEG-3 and in the assay on OV90 was “inactive” each time. For the same compound, the Potency entry in the assay on PA-1, in the assay on Tov-21-G and in the assay with Tov112D was “inactive” in each case. Also, the activity, negative = cell killing in [1] (setting [3]) is -23.3%. The Potency in [1] (tumour line A) was 12.6 µM (active).

Turning to `COc1ccc2c(c1OC)C(=O)O[C@@H]2[C@H]1c2c(cc3c(c2OC)OCO3)CCN1C`, the Potency result with MCC-13, in the assay on MCC-26, with MKL-2, with C33A, in the assay on Es-2 and with Hek293T was “inactive” throughout. Also, the Potency result in the assay on JEG-3, in the assay with OV90, in the assay on PA-1, in the assay with Tov-21-G and in the assay on Tov112D was “inactive” throughout. Besides, the activity, negative = cell killing in assay [1] (setting [3]) is -11.4%; in [1] (at 45.9 µM (top of the series), tumour line D), -14.1%; in assay [1] (setting [2]), 1.26%.

As to `Cc1cc(C)c(/C=C2\C(=O)Nc3ccccc32)[nH]1`, the Potency entry in the assay with MCC-13, with MCC-26, in the assay on MKL-2, in the assay with WaGa, in the assay with C33A and in the assay with CAOV3 was “inactive” throughout. In addition, the Potency entry in the assay with CASKI, in the assay on Es-2, in the assay on Hek293T, in the assay on JEG-3, in the assay on OV90 and with PA-1 was “inactive” each time. The Potency result in the assay with SKOV3, with Tov-21-G and with Tov112D was “inactive” each time. The activity, negative = cell killing in [1] (setting [3]) was -6.6%. For the same compound, the Potency in assay [1] (tumour line A) was 31.6 µM (active).

Consider `COc1cc2c(cc1OC)-c1cc(=Nc3c(C)cc(C)cc3C)n(C)c(=O)n1CC2`, for which the Potency result with CAOV3, in the assay with Hek293T and with OV90 was “inactive” throughout.

These data come from PubChem BioAssay (NCATS).
